Data from PubChem BioAssay (NCATS).
Records with an inconclusive call do not appear. Entries that show only a call come without a potency. Activity calls are given as the source filed them. The call rests on the fitted dose curve; in most records, active means well fitted curve in the direction sought with a large enough effect; inconclusive means small, poorly fitted or top-dose-only effect, or another doubt; inactive means no such curve, though single readings can be large; an effect the other way counts as inactive or inconclusive.

Tests used:
[1] = molecular target: Aldehyde dehydrogenase, mitochondrial (Homo sapiens) (UniProt P05091); assay: qHTS for Inhibitors of the Aldehyde Dehydrogenase Family (ALDH2) Primary screen (AID 2061308); further: nearly all actives have a fitted effect of over 55% in size
[2] = molecular target: Retinaldehyde dehydrogenase 3 (Homo sapiens) (UniProt P47895); assay: qHTS for Inhibitors of the Aldehyde Dehydrogenase Family (ALDH1A3) Primary screen (AID 2061315)
[3] = molecular target: Retinal dehydrogenase 2 (Homo sapiens) (UniProt O94788); assay: qHTS for Inhibitors of the Aldehyde Dehydrogenase Family (ALDH1A2) Confirmation screens (AID 2061314); further: nearly all actives have a fitted effect of over 65% in size; further: potency means the concentration at half of the fitted maximal effect
[4] = molecular target: Aldehyde dehydrogenase 1A1 (Homo sapiens) (UniProt P00352); assay: qHTS for Inhibitors of the Aldehyde Dehydrogenase Family (ALDH1A1) Confirmatory screens (AID 2061316); further: nearly all actives have a fitted effect of over 65% in size; further: potency means the concentration at half of the fitted maximal effect

Row | Compound | Potency [1] | Potency [2] | Potency [3] | Potency [4]
1 | Cc1nc(N2CCOCC2)c2nc(-c3ccccc3)n(CCCN3CCOCC3)c2n1 | inactive | inactive |  | 
2 | COc1cc(F)c(S(=O)(=O)N2CCCN(S(=O)(=O)c3ccc(NC(C)=O)cc3)CC2)c(F)c1 | inactive | inactive |  | 
3 | COc1ccc(C2=Nn3c(nnc3-c3ccccc3C(F)(F)F)SC2)cc1OC1CCOC1 (stereo unspecified) | inactive | inactive |  | 
4 | Cc1ccc(NS(=O)(=O)c2cc3c(cc2N[C@@H](C)CO)NC(=O)CC3)cc1Cl | inactive | inactive | 22.5 µM (active) | inactive
5 | Cc1c(C(=O)OCC2CC2)[nH]c2c1C(=O)CC(c1ccco1)C2 (stereo unspecified) | inactive | inactive | 8.96 µM (active) | 1.59 µM (active)
6 | Cc1c(P(=S)(c2ccccc2)c2ccccc2)[n+]2ccccc2n1CC(=O)c1ccccc1 | inactive | inactive |  | 
7 | Cc1ccc2nc3sc(C(=O)N4CCN(C5CCN(C)CC5)CC4)cc3cc2c1 | inactive | inactive | inactive | 12.7 µM (active)
8 | COc1ccc(Br)cc1S(=O)(=O)N1CCN(S(=O)(=O)c2ccc3c(c2)OCCO3)CC1 | inactive | inactive |  | 
9 | Cc1ccc(S(=O)(=O)Nc2ccc(Cl)cc2C(=O)Nc2nc(-c3ccccc3)cs2)cc1 | inactive | inactive |  | 
10 | N#CN1CCC(NS(=O)(=O)c2ccc(F)cc2)C1 (stereo unspecified) | inactive | inactive |  | 
11 | Cc1cc(-c2ccccc2)n2ncc(C(=O)Nc3ccccc3Sc3ccccc3)c2n1 | inactive | inactive |  | 
12 | O=C(OCC#CCSc1nnc(-c2cccc3ccccc23)o1)c1cccc2[nH]ccc12 | inactive | inactive |  | 
13 | Cc1cc2c(s1)c1cnn(Cc3c(F)cc(F)cc3F)c(=O)c1n2C | inactive | inactive |  | 
14 | COc1ccnc(NC(=S)N2CCN(c3cccc(C(F)(F)F)n3)CC2)c1 | inactive | inactive |  | 
15 | O=C(Nc1ccc(F)c(C(F)(F)F)c1)Nc1nnc(-c2ccncc2)o1 | inactive | inactive |  | 
16 | O=C1CCCC2=C1C(c1c(Cl)cccc1Cl)N=C(Nc1nc3ccccc3o1)N2 (stereo unspecified) | inactive | inactive |  | 
17 | CCN(CC)CCCn1c(-c2ccccc2)nc2c(NCc3ccccc3)nc(C)nc21 | inactive | inactive |  | 
18 | O=C(CNC(=O)c1cccc2ccccc12)OC(C(=O)Nc1cc(C(F)(F)F)ccc1Cl)c1ccccc1 (stereo unspecified) | inactive | inactive |  | 
19 | Cc1cc(Nc2nc(-c3ccccc3)nc3ccccc23)n[nH]1 | inactive | inactive |  | 
20 | COCC(=O)NCCc1nc2ccccc2n1CCOc1ccc(C)cc1 | inactive | inactive |  | 

Row | Compound | Potency [1] | Potency [2] | Potency [3] | Potency [4]
21 | COc1cc(O)c(C(CC(=O)N2CCCC(c3nc4ccccc4o3)C2)c2ccc3c(c2)OCO3)c(OC)c1 (stereo unspecified) | inactive | inactive |  | 
22 | Oc1ccc(-c2nn[nH]n2)c2cccnc12 | inactive | inactive |  | 
23 | C=CC(=O)Nc1cc(Nc2ncc(Cl)c(-c3c[nH]c4ccccc34)n2)c(OC)cc1N(C)CCN(C)C | inactive | inactive |  | 
24 | COc1ccc(CC(=O)Nc2nc(-c3ccc4c(c3)CCN4C(=O)c3ccccc3C)c(C)s2)cc1 | inactive | inactive |  | 
25 | O=S(=O)(c1ccc2c(c1)OCCO2)N1CCN(S(=O)(=O)c2cc(F)ccc2F)CC1 | inactive | inactive |  | 
26 | O=C(Nc1ccc([S+](=O)([O-])Nc2nccs2)cc1)C1CCNCC1 | inactive | inactive |  | 
27 | O=C1CCCC2=C1C(c1cccc(Oc3ccccc3)c1)N=C(Nc1nc3ccccc3o1)N2 (stereo unspecified) | inactive | inactive |  | 
28 | O=[N+]([O-])c1ccc(-c2nc(Nc3ccc(F)c(F)c3)c3ccccc3n2)cc1 | inactive | inactive |  | 
29 | Cc1cnc(-c2ccccc2OC(C)C)nc1NCc1ccc(-n2ccnn2)cc1 | inactive | inactive |  | 
30 | CC(=O)Nc1sc2c(c1-c1ccc3[nH]ccc3c1)CCNC2 | inactive | inactive |  | 
31 | Cn1ccc2cc(-c3ccc4ncnc(NCc5cccc(F)c5)c4c3)ccc21 | inactive | inactive |  | 
32 | O=c1c2ccccc2nc2sc(Nc3ccc4c(c3)CNC4)nn12 | inactive | inactive |  | 
33 | N#Cc1ccc(NC(=O)Nc2nnc(-c3ccncc3)s2)cc1 | inactive | inactive |  | 
34 | Cn1nnnc1Sc1ncnc2scc(-c3ccc(C#N)cc3)c12 | inactive | inactive |  | 
35 | CC(=O)Nc1sc2c(c1-c1ccc3c(c1)OCCO3)CCNC2 | inactive | inactive |  | 
36 | Cc1onc(-c2ccccc2Cl)c1C(=O)N[C@@H]1C(=O)N2[C@@H]1SC(C)(C)[C@@H]2C(=O)O | inactive | inactive |  | 
37 | Cc1ccc(OCCn2c(CCNC(=O)c3ccc(C(F)(F)F)cc3)nc3ccccc32)cc1 | inactive | inactive |  | 
38 | CCNC(=O)c1ccc(-c2ccc3ncnc(NCCc4cnc[nH]4)c3c2)o1 | inactive | inactive |  | 
39 | CCOc1ccc(CNc2ccc(-c3nc4ccccc4[nH]3)cc2)cc1 | inactive | inactive |  | 
40 | c1nc(NCc2ccc3c(c2)OCO3)c2cc(-c3ccoc3)ccc2n1 | inactive | inactive |  | 
